Inconclusive results are not listed. Calls of active or inactive are those of the source. Calls follow the shape of the dose curve; as a rule, active = well fitted curve in the direction sought with a large enough effect; inconclusive = small, poorly fitted or top-dose-only effect, or another doubt; inactive = no such curve, though single readings can be large; an effect the other way counts as inactive or inconclusive.
Columns and labels:
[1] = qHTS of pediatric cancer cell lines to identify multiple opportunities for drug repurposing: Primary screen for SK-N-MC cells (AID 1347093); also: potency is read from the fitted curve at half-maximal effect
How it was run: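 Metabolically active cells were quantified by ATP-dependent luminescence (CellTiter-Glo, 15 min at room temperature) following 48 h treatment. Cells had been plated at 500-1,000 per well and settled for 5 h beforehand.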

[2] = qHTS of pediatric cancer cell lines to identify multiple opportunities for drug repurposing: Primary screen for BT-37 cells (AID 1347094); also: potency is read from the fitted curve at half-maximal effect
How it was run: (§1)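 Plated cells (500-1,000 per well, growth media) were allowed to settle for 5 hours, treated with compound dilutions for 48 hours, then lysed with CellTiter-Glo for 15 min at room temperature before luminescence reading.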

[3] = qHTS of pediatric cancer cell lines to identify multiple opportunities for drug repurposing: Primary screen for NB-EBc1 cells (AID 1347095); also: potency is read from the fitted curve at half-maximal effect
How it was run: as §1

[4] = qHTS of pediatric cancer cell lines to identify multiple opportunities for drug repurposing: Primary screen for U-2 OS cells (AID 1347096); also: nearly all actives have a fitted effect of over 50% in size; also: potency is read from the fitted curve at half-maximal effect
How it was run: (§2)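 Cells (500-1,000/well) in growth media were settled 5 h at 37 degrees C, then given compounds for 48 h. Viability was read as CellTiter-Glo luminescence. Primary runs used MIPE at 11 points (0.78 nM-46 µM) and NPC at 8 points (0.59 nM-46 µM); follow-ups used 11 points.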

[5] = qHTS of pediatric cancer cell lines to identify multiple opportunities for drug repurposing: Primary screen for Saos-2 cells (AID 1347097); also: nearly all actives have a fitted effect of over 40% in size; also: potency is read from the fitted curve at half-maximal effect
How it was run: as §1

[6] = qHTS of pediatric cancer cell lines to identify multiple opportunities for drug repurposing: Primary screen for SK-N-SH cells (AID 1347098); also: nearly all actives have a fitted effect of over 65% in size; also: potency is read from the fitted curve at half-maximal effect
How it was run: (§3)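 Cells (500-1,000/well) rested 5 h, then received compounds for 48 h; metabolically active cells were measured by CellTiter-Glo luminescence. Final concentrations spanned up to 46 µM (MIPE, 11-point) or 0.59 nM-46 µM (NPC, 8-point) in primary screens, 11-point in follow-ups.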

[7] = qHTS of pediatric cancer cell lines to identify multiple opportunities for drug repurposing: Primary screen for NB1643 cells (AID 1347099); also: nearly all actives have a fitted effect of over 50% in size; also: potency is read from the fitted curve at half-maximal effect
How it was run: as §1

[8] = qHTS of pediatric cancer cell lines to identify multiple opportunities for drug repurposing: Primary screen for LAN-5 cells (AID 1347100); also: potency is read from the fitted curve at half-maximal effect
How it was run: as §2

[9] = qHTS of pediatric cancer cell lines to identify multiple opportunities for drug repurposing: Primary screen for BT-12 cells (AID 1347101); also: nearly all actives have a fitted effect of over 25% in size; also: potency is read from the fitted curve at half-maximal effect
How it was run: as §3

[10] = qHTS of pediatric cancer cell lines to identify multiple opportunities for drug repurposing: Primary screen for Rh18 cells (AID 1347102); also: nearly all actives have a fitted effect of over 65% in size
How it was run: as §2

Measured: Potency

O=C1CCC[C@@H]2[C@H]3CCCN4CCC[C@@H](CN12)[C@@H]34
inactive: all assays above

O=C(O)c1cc(Oc2ccc(C(F)(F)F)cc2Cl)ccc1[N+](=O)[O-]
inactive: all assays above

C[C@@H]1[C@H](O)[C@@H](C)C=CC=CCCC=CC=CC=CC=C[C@H](O[C@H]2O[C@@H](C)[C@H](O)[C@@H](N)[C@@H]2O)CC2O[C@](O)(C[C@@H](O)[C@H](O)CC[C@@H](O)C[C@@H](O)C[C@@H](O)CC(=O)O[C@H]1C)C[C@H](O)[C@H]2C(=O)O
inactive: all assays above

Oc1ccc2c3c1O[C@H]1c4[nH]c5c(c4C[C@@]4(O)[C@@H](C2)N(CC2CC2)CC[C@]314)C[C@@]1(O)[C@H]2Cc3ccc(O)c4c3[C@@]1(CCN2CC1CC1)[C@H]5O4
not listed: [10]
inactive: all other assays above

CC(C)(O)C=CC(=O)[C@](C)(O)[C@H]1[C@H](O)C[C@]2(C)[C@@H]3CC=C4[C@@H](C=C(O)C(=O)C4(C)C)[C@]3(C)C(=O)C[C@@]12C
active: [1] 33.2 nM | [2] 1370 nM | [3] 332 nM | [4] 148 nM | [5] 105 nM | [6] 152 nM | [7] 37.2 nM | [8] 74.3 nM | [9] 243 nM

COCC1(CO)C(=O)C2CCN1CC2 (stereo not drawn)
inactive: [4] | [10]
active: [1] 1180 nM | [2] 1220 nM | [3] 264 nM | [5] 8330 nM | [6] 1080 nM | [7] 5900 nM | [8] 833 nM | [9] 21700 nM

CC[N+]1(CCOC(=O)C(O)(c2ccccc2)c2ccccc2)CCCCC1
not listed: [10]
inactive: all other assays above

Nc1c(Cl)c(Cl)c(Cl)c(Cl)c1Cl
inactive: all assays above

CC(C)N(CCNC(=O)CN1CCCC1=O)C(C)C
not listed: [10]
inactive: all other assays above

O=[N+]([O-])c1ccc([As](=O)(O)O)cc1
not listed: [10]
inactive: all other assays above

Cc1ccc(Cl)c(O)c1
inactive: all assays above

Oc1ccc2c3c1O[C@H]1[C@@H](O)C=C[C@H]4[C@@H](C2)NCC[C@@]341
not listed: [8] | [9] | [10]
inactive: all other assays above

CCOCCOC(C)=O
not listed: [9] | [10]
inactive: all other assays above

Cc1cc(O)ccc1Cl
not listed: [9] | [10]
inactive: all other assays above

O=c1[nH]c2ccc(Cl)cc2c(N[C@@H]2CN3CCC2CC3)c1-c1nc2ccccc2[nH]1
active: [1] 33.2 nM | [2] 5440 nM | [3] 41.8 nM | [4] 187 nM | [5] 418 nM | [6] 9610 nM | [7] 526 nM | [8] 148 nM

CS(=O)(=O)c1ccc(C(=O)C2C(=O)CCCC2=O)c([N+](=O)[O-])c1
active: [1] 1 nM | [7] 1 nM
inactive: all other assays above

CN[C@@H]1Cc2cccc3[nH]c(=O)n(c23)C1
not listed: [9] | [10]
inactive: all other assays above

CC(Cc1ccc(O)cc1)NCC(O)c1cc(O)cc(O)c1 (stereo not drawn)
not listed: [10]
inactive: all other assays above
